For seven compounds, AC50 and outcome results are on record in PubChem BioAssay (EPA / NIEHS).

Several values for one entry are separate records, joined by “and”; a condition that tells them apart may be missing. Equal entries are not always repeated. Results filed as inconclusive are left out. Where a structure was tested more than once in an assay, its records may differ in their call. Activity calls are given as the source filed them. How the source made its calls, unless noted: active means hit-call score of the fitted dose curve at least 0.9, where 1 is the maximum; inconclusive means response in the unintended direction; inactive means score below 0.9.

Chain of zebrafish Thyroid Hormone Receptor alpha (TRa), thraa (gene 30670) (Q98867 whole entry, looked up, the tested form may be a part): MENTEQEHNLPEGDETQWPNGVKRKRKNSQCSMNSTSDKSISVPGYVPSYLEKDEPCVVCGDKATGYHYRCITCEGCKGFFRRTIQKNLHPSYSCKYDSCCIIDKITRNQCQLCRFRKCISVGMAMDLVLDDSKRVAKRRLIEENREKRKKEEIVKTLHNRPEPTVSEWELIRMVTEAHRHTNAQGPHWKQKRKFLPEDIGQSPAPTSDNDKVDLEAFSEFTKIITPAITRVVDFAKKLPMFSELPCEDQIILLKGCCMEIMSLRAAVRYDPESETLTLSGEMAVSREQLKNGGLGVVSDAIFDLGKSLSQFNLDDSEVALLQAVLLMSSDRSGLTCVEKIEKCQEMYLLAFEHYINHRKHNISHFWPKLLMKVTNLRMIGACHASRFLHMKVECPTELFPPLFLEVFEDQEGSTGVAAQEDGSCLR
Chain of zebrafish Thyroid Hormone Receptor beta (TRb), thrb (gene 30607) (Q9PVE4 whole entry, looked up, the tested form may be a part): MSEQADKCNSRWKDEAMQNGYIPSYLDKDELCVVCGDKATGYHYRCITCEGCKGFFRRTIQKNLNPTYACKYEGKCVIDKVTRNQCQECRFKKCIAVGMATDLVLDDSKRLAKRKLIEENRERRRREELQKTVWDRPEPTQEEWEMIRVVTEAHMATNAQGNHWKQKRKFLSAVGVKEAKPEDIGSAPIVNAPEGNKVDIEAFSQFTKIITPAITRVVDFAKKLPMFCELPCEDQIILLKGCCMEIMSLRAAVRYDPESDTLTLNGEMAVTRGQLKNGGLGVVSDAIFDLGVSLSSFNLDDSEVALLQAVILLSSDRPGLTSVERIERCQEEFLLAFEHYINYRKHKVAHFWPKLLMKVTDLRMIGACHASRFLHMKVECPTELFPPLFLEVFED
Chain of Peroxisome proliferator-activated receptor gamma (Homo sapiens) (P37231 whole entry, looked up, the tested form may be a part): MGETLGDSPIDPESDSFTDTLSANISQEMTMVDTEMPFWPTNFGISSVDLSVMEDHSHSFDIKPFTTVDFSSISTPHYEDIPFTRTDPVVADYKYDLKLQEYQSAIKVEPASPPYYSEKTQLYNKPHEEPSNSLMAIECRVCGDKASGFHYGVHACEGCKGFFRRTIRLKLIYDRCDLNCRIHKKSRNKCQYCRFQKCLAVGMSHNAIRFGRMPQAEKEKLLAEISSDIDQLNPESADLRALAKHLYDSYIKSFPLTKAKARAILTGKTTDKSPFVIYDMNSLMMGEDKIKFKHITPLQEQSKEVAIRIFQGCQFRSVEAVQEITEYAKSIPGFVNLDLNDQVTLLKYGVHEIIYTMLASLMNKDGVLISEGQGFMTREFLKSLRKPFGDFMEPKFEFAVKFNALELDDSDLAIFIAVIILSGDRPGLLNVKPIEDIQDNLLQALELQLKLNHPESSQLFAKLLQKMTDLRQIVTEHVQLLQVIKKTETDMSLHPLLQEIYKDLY

One experiment addresses Peroxisome proliferator-activated receptor gamma (Homo sapiens) (UniProt P37231). Kind of experiment: ATG_hPPARg_XSP2: Attagene TRANS-FACTORIAL Multi-Species (XSP2) HepG2 Assay for human Peroxisome Proliferator-activated Receptor gamma (PPARg) (AID 2283829).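 Further: actives raise reporter mRNA above DMSO so AC50 reflects PPARg activation.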 The gist of the method: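 HepG2 cells transiently transfected with GAL4-UAS reporter units driven by chimeric NR-Gal4 proteins; androgen receptor stimulated with 3 nM 6-alpha-fluorotestosterone and 1.5 nM norgestrel. After 24 h, reporter mRNA quantified by RT-PCR and capillary electrophoresis versus DMSO.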
What is called AC50 is the concentration giving half of the maximal activity seen. Take `Cc1c2ccccc2c(C)c2c1ccc1ccccc12`: the half-maximal activity concentration (AC50) is 26 µM (active).

On to `O=c1c(-c2ccc(O)cc2)coc2cc(O)cc(O)c12`, for which the outcome was inactive.

For the compound `CC1(C)NC(=O)N(c2ccc([N+](=O)[O-])c(C(F)(F)F)c2)C1=O`, the compound was called inactive.

For a further experiment, the target named is mouse Peroxisome Proliferator-activated Receptor gamma (PPARg), Pparg (gene 19016) (UniProt P37238). Nature of the experiment: ATG_mPPARg_XSP2: Attagene TRANS-FACTORIAL Multi-Species (XSP2) HepG2 Assay for mouse Peroxisome Proliferator-activated Receptor gamma (PPARg) (AID 2283830).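 Further: hits are gains in reporter mRNA above DMSO so AC50 marks activation.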 The gist of the method: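 HepG2 cells transiently transfected with GAL4-UAS reporter units for chimeric NR-Gal4 proteins including mouse PPARg, exposed 24 h; medium contained 3 nM 6-alpha-fluorotestosterone and 1.5 nM norgestrel. Reporter mRNA quantified by RT-PCR, HpaI digestion and capillary electrophoresis, vs DMSO.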
Chain of mouse Peroxisome Proliferator-activated Receptor gamma (PPARg), Pparg (gene 19016) (P37238 whole entry, looked up, the tested form may be a part): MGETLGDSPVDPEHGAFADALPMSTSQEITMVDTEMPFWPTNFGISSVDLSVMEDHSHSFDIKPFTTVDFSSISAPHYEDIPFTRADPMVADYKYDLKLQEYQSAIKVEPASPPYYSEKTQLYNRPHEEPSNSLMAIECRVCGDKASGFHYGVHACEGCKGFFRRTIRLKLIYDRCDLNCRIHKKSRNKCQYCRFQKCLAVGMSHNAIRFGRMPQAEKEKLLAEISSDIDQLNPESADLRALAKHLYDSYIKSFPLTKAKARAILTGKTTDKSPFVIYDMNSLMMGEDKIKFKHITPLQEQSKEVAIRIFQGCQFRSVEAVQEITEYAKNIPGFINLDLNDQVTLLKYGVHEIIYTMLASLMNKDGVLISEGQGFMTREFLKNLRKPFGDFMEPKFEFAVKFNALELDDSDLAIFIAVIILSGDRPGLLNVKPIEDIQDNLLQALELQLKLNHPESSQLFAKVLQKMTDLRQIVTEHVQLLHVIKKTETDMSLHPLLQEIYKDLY
On to `CC(C)(c1cc(Br)c(O)c(Br)c1)c1cc(Br)c(O)c(Br)c1`, for which the concentration at half-maximal activity (AC50) is 3.77 µM (active).

As for `Cc1c2ccccc2c(C)c2c1ccc1ccccc12`, the AC50 is 16.6 µM (active).

`CC1(C)NC(=O)N(c2ccc([N+](=O)[O-])c(C(F)(F)F)c2)C1=O`: the call was inactive.

On to `O=C(O)Cc1cc(I)c(Oc2ccc(O)c(I)c2)c(I)c1`, for which the AC50 was 1 µM (active) and 390 nM (active).

For a further experiment, the target named is Nuclear receptor subfamily 1 group I member 2 (Mus musculus) (UniProt O54915). Kind of experiment: ATG_mPXR_XSP2: Attagene TRANS-FACTORIAL Multi-Species (XSP1) HepG2 Assay for mouse Pregnane X Receptor (PXR) (AID 2283831). The method in brief: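 HepG2 cells transiently transfected with GAL4-UAS reporter units expressing chimeric NR-Gal4 proteins; 24 h compound exposure. Reporter mRNA quantified by RT-PCR and capillary electrophoresis fluorescence; gain of signal fitted against DMSO.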
Chain of Nuclear receptor subfamily 1 group I member 2 (Mus musculus) (O54915 whole entry, looked up, the tested form may be a part): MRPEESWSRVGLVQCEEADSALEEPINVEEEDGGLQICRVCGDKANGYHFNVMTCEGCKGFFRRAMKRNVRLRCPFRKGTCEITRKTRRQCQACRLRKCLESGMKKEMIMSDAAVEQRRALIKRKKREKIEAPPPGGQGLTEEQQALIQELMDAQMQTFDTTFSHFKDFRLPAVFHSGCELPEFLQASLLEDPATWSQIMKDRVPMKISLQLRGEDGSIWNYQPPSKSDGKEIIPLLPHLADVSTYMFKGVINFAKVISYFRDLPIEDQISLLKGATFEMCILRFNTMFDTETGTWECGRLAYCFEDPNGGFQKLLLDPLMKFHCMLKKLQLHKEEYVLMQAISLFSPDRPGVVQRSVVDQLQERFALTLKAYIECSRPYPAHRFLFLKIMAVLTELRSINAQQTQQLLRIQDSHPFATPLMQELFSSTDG
On to `Cc1c2ccccc2c(C)c2c1ccc1ccccc12`, for which the AC50 was 18.3 µM (active).

For `O=c1c(-c2ccc(O)cc2)coc2cc(O)cc(O)c12`, the call was inactive.

Turning to `CC1(C)NC(=O)N(c2ccc([N+](=O)[O-])c(C(F)(F)F)c2)C1=O`, the AC50 was 100 µM (active) and the compound was called inactive.

The next experiment has as its target zebrafish Thyroid Hormone Receptor alpha (TRa), thraa (gene 30670) (UniProt Q98867). Kind of experiment: ATG_zfTRa_XSP2: Attagene TRANS-FACTORIAL Multi-Species (XSP1) HepG2 Assay for zebrafish Thyroid Hormone Receptor alpha (TRa) (AID 2283832).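 Further: actives raise zebrafish TRa-Gal4 reporter transcript above DMSO baseline.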 The method in brief:
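Chimeric receptor-Gal4 activity was assessed in transfected human liver HepG2 cells 24 h after dosing, using reporter transcript levels detected by RT-PCR and capillary electrophoresis. DMSO served as baseline.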
Regarding `CC(C)(c1cc(Br)c(O)c(Br)c1)c1cc(Br)c(O)c(Br)c1`, the outcome was inactive.

As for `O=c1c(-c2ccc(O)cc2)coc2cc(O)cc(O)c12`, the result was inactive.

On to `CC1(C)NC(=O)N(c2ccc([N+](=O)[O-])c(C(F)(F)F)c2)C1=O`, for which the compound was called inactive.

`O=C(O)Cc1cc(I)c(Oc2ccc(O)c(I)c2)c(I)c1`: the AC50 is 0.00602 µM (active).

The test system of the next experiment is zebrafish Peroxisome Proliferator-activated Receptor gamma (PPARg), gene 557037. Kind of experiment: ATG_zfPPARg_XSP2: Attagene TRANS-FACTORIAL Multi-Species (XSP2) HepG2 Assay for zebrafish Peroxisome Proliferator-activated Receptor gamma (PPARg) (AID 2283833).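 Further: actives increase reporter signal over DMSO so AC50 reflects activation.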 The method in brief: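 HepG2 cells transiently transfected with multiplexed GAL4-UAS reporter units expressing chimeric NR-Gal4 receptors, dosed 24 h. Reporter mRNA quantified by RT-PCR, fluorescent labelling, HpaI digestion and capillary electrophoresis; gain of signal fitted against DMSO.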
On to `CC(C)(c1cc(Br)c(O)c(Br)c1)c1cc(Br)c(O)c(Br)c1`, for which the AC50 is 14.4 µM (active).

In the case of `Cc1c2ccccc2c(C)c2c1ccc1ccccc12`, the call was inactive.

Turning to `O=c1c(-c2ccc(O)cc2)coc2cc(O)cc(O)c12`, the call was inactive.

With `O=C(O)Cc1cc(I)c(Oc2ccc(O)c(I)c2)c(I)c1`, the outcome was inactive.

The next experiment concerns turtle Thyroid Hormone Receptor, alpha (TRa), gene 101949057. Nature of the experiment: ATG_trTRa_XSP2: Attagene TRANS-FACTORIAL Multi-Species (XSP1) HepG2 Assay for turtle Thyroid Hormone Receptor, alpha (TRa) (AID 2283834).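 Further: hits raise reporter mRNA over the DMSO baseline so AC50 marks activators.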 The gist of the method:
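HepG2 cells transiently transfected with GAL4-UAS reporter units for chimeric turtle TRa-Gal4; mRNA measured 24 h after dosing by RT-PCR and capillary electrophoresis fluorescence, gain of signal fitted against DMSO.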
As to `CC(C)(c1cc(Br)c(O)c(Br)c1)c1cc(Br)c(O)c(Br)c1`, the result was inactive.

For the compound `CC/C(=C(/CC)c1ccc(O)cc1)c1ccc(O)cc1`, the call was inactive.

For `Cc1c2ccccc2c(C)c2c1ccc1ccccc12`, the AC50 is 39.9 µM (active).

For the compound `O=c1c(-c2ccc(O)cc2)coc2cc(O)cc(O)c12`, the outcome was inactive.

As to `CC1(C)NC(=O)N(c2ccc([N+](=O)[O-])c(C(F)(F)F)c2)C1=O`, the outcome was inactive.

As to `O=C(O)Cc1cc(I)c(Oc2ccc(O)c(I)c2)c(I)c1`, the AC50 was 0.00328 µM (active).

Tested on in the next experiment: not listed separately
Kind of experiment: ATG_M_61_XSP2: Attagene TRANS-FACTORIAL Multi-Species (XSP2) HepG2 Assay for M61 Transcription Factor (Internal Marker) (AID 2283835; active means hit-call score of the fitted dose curve at least 0.9, where 1 is the maximum; inactive means score below 0.9;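 further: reporter mRNA of an internal background marker read by RT-PCR and capillary electrophoresis; active means a rise in signal above the DMSO baseline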). The gist of the method:
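First, HepG2 cells are transfected with reporter units under GAL4-UAS control. Next, chemicals are applied for 24 h. Then total RNA is reverse-transcribed, amplified, fluorescently labelled and sized by capillary electrophoresis, with gain of signal scored against DMSO.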
As to `CC(C)(c1cc(Br)c(O)c(Br)c1)c1cc(Br)c(O)c(Br)c1`, the result was inactive.

`CC/C(=C(/CC)c1ccc(O)cc1)c1ccc(O)cc1`: the outcome was inactive.

Regarding `C[C@]12CC[C@@H]3c4ccc(O)cc4CC[C@H]3[C@@H]1CCC2=O`, the compound was called inactive.

On to `Cc1c2ccccc2c(C)c2c1ccc1ccccc12`, for which the call was inactive.

For `O=c1c(-c2ccc(O)cc2)coc2cc(O)cc(O)c12`, the call was inactive.

Regarding `O=C(O)Cc1cc(I)c(Oc2ccc(O)c(I)c2)c(I)c1`, the compound was classed as inactive.

A further experiment addresses zebrafish Thyroid Hormone Receptor beta (TRb), thrb (gene 30607) (UniProt Q9PVE4). Nature of the experiment: ATG_zfTRb_XSP2: Attagene TRANS-FACTORIAL Multi-Species (XSP1) HepG2 Assay for zebrafish Thyroid Hormone Receptor beta (TRb) (AID 2283836).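 On AC50: potency for induction of reporter signal above DMSO so agonist direction.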 The method in brief: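 Fluorescence of labelled reporter cDNA fragments, separated by capillary electrophoresis, gives mRNA induction from exogenous NR-Gal4 chimeras in transiently transfected HepG2 cells after 24 h dosing; 3 nM 6-alpha-fluorotestosterone and 1.5 nM norgestrel included in the run.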
In the case of `CC(C)(c1cc(Br)c(O)c(Br)c1)c1cc(Br)c(O)c(Br)c1`, the compound was called inactive.

Consider `CC/C(=C(/CC)c1ccc(O)cc1)c1ccc(O)cc1`, for which the call was inactive.

For the compound `O=c1c(-c2ccc(O)cc2)coc2cc(O)cc(O)c12`, the compound was classed as inactive.

For the compound `CC1(C)NC(=O)N(c2ccc([N+](=O)[O-])c(C(F)(F)F)c2)C1=O`, the call was inactive.

For the compound `O=C(O)Cc1cc(I)c(Oc2ccc(O)c(I)c2)c(I)c1`, the AC50 is 0.504 nM (active) and 5.79 nM (active).

Another experiment deals with human Thyroid hormone Receptor alpha (TRa), THRA (gene 7067) (UniProt P10827). Kind of experiment: ATG_hTRa_XSP2: Attagene TRANS-FACTORIAL Multi-Species (XSP2) HepG2 Assay for human Thyroid hormone Receptor alpha (TRa) (AID 2283838). The method in brief: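 HepG2 cells transiently transfected with multiplexed GAL4-UAS reporter units and exogenous NR-GAL4 chimeras; 24 h chemical exposure with 3 nM 6-alpha-fluorotestosterone and 1.5 nM norgestrel present. Reporter mRNA measured by RT-PCR, FAM labelling, HpaI digestion, capillary electrophoresis; gain-of-signal versus DMSO.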
Chain of human Thyroid hormone Receptor alpha (TRa), THRA (gene 7067) (P10827 whole entry, looked up, the tested form may be a part): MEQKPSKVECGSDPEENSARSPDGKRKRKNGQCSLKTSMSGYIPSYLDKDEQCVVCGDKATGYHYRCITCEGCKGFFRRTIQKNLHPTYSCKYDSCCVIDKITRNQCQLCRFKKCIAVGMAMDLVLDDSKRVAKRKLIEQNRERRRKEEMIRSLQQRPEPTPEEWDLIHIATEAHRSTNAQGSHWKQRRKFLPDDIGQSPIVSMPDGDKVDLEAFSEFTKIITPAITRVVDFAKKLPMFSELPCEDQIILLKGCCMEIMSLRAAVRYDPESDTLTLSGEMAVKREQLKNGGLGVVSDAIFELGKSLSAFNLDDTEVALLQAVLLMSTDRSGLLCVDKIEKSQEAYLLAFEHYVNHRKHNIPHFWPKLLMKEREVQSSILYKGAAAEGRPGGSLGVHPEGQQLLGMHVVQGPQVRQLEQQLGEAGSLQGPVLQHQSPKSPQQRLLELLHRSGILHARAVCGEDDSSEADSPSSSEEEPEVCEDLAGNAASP
Take `CC(C)(c1cc(Br)c(O)c(Br)c1)c1cc(Br)c(O)c(Br)c1`: the compound was called inactive.
